Values without a mark were called inactive. Activity calls are given as the source filed them. Calls come from the whole dose curve; as a rule, active = well fitted curve in the direction sought with a large enough effect; inconclusive = small, poorly fitted or top-dose-only effect, or effect the other way, or another doubt; inactive = no such curve, though single readings can be large or run the other way.

The assay can be described thus: Inducers of the Endoplasmic Reticulum Stress Response (ERSR) in human glioma: Validation (AID 504836). Note: 0% is about no effect. As to conditions: human glioma cells, ER stress response reporter; series mostly up to 38.3 µM; activation: at the top concentration. An excerpt:
Primary protein unfolding takes place for many diseases, including diabetes and hypoxia, , and triggers a reaction in the cells called ER stress response (ERSR). ). ERSR is designed as a repair mechanism, but ultimately leads to cell death via apoptosis if conditions triggering protein unfolding persist (1). The molecular clue to ERSR activation is the enhancement of the expression of key molecular chaperones, including the glucose regulated protein (GRP) 78. GRP78 is the main sensor for protein folding and the main actuator of the ERSR.
In a collaboration between the Southern Research Institute and the NIH Chemical Genomics Center, a cell based screen was developed that reliably uses GRP78 as a sensor to identify small molecules as inducers of ERSR. In resting conditions, GRP78 binds proteins and acts as a natural repressor. Once unfolded proteins are present in the ER, GRP78 releases some of the repressors and binds to the unfolded proteins. The release of the repressors executes the ERSR program. Using a human glioma cell line in a miniaturized, luminescent format, a high-throughput screen was developed to identify actuators of the ERSR.
(1) Soboloff, J. and S. A. Berger (2002). "Sustained ER Ca2+ depletion suppresses protein synthesis and induces activation-enhanced cell death in mast cells." J Biol Chem 277(16): 13812-20.
NIH Chemical Genomics Center [NCGC]
NIH Molecular Libraries Probe Centers Network [MLPCN]
Assay Submitter (PI): Maurizio Grimaldi, Southern Research Institute
Stable transfected human glioma cell line, U87-MG, are dispensed at density 1000 cells/well into Greiner white solid bottom 1536-well assay plates. Compounds are transferred via Kalypsys pin tool equipped with 1536-pin array (10nl slotted pins, V&P Scientific, San Diego, CA). The assay plates will be incubated for 16 hours and developed by adding appropriate quantities of the Promega Bright Glo reagent. The plates will be incubated at room temperature for 10 minutes prior to being transferred into a ViewLux high-throughput CCD imager (PerkinElmer), wherein end-point measurements of luminescence are acquired.
On to `CN[C@H](CC(=O)O)C(=O)O`, for which the “activation” value is -1.92%. For the compound `N[C@@H](CC(=O)O)C(=O)O`, the “activation” value is -3.6%. On the same count and under the same terms, under `CN1CCC[C@H]1c1cccnc1` stands 0.417%; under `CSC(=N)N`, 1.91%. For `Brc1c(Br)c(Br)c2[nH]cnc2c1Br`, the “activation” value was -7.49%. The same measure, in the same setting: under `O=C(O)C1CCNCC1` stands -4.09%; under `O=c1[nH]c2cc(Cl)c(Cl)cc2[nH]c1=O`, 6.84%. Still for that read-out and setting: as for `Cn1cc(C(F)(F)F)nc1-c1ccc(OCC(O)CNCCOc2ccc(O)c(C(N)=O)c2)cc1` (stereo not given), the figure is -0.923%; as for `C[C@H]1O[C@@H](n2cc(F)c(=O)[nH]c2=O)[C@H](O)[C@H]1O`, -4.24%; as for `c1ccc(C2CN3CCSC3=N2)cc1` (stereo not given), -3.03%. Still for that read-out and setting: as for `Clc1ccc2c(c1)N=C(N1CCNCC1)c1ccccc1N2`, the figure is -0.443%; as for `COC(=O)C1=C(C)NC(C)=C([N+](=O)[O-])C1c1ccccc1C(F)(F)F` (stereo not given), -1.38%; as for `CC1CNCCN1S(=O)(=O)c1cccc2cnccc12` (stereo not given), -7.48%.

As to `CN(C)CCCO[C@@H]1[C@H]2OC(C)(C)O[C@H]2O[C@@H]1[C@H](O)CO`, the “activation” value is -3.08%.

Turning to `CCN(CC)CCCCCCCCOC(=O)c1cc(OC)c(OC)c(OC)c1`, the “activation” value was 2.38%. `N#CC(C#N)=C(N)/C(C#N)=C/c1ccc(O)cc1`: the “activation” value is -1.6%. With `C[C@@H](CN1CCC(Cc2ccccc2)CC1)[C@@H](O)c1ccc(O)cc1`, the “activation” value is -2.21%. The same measure, in the same setting: as for `Nc1nc(Cl)nc2c1ncn2[C@@H]1O[C@H](COP(=O)(O)OP(=O)(O)OP(=O)(O)O)[C@@H](O)[C@H]1O`, the figure is -1.07%; as for `c1ccc(CN2CCC3(CCCc4ccccc43)CC2)cc1`, -7.03%. On to `CN1CCc2cc(O)c(O)cc2C(c2ccccc2)C1` (stereo not given), for which the “activation” value is -2.16%.

Consider `O=C(O)[C@@H]1C[C@H](C(=O)O)N1`, for which the “activation” value is -0.928%.

For `O=c1c(-c2ccc(O)cc2)coc2cc(O)ccc12`, the “activation” value was -10.9%. The same measure, in the same setting: as for `CC(C)NCC(O)COc1cccc2ccccc12` (stereo not given), the figure is 0.634%. For the compound `CC(C)(C)[C@]1(O)CCN2C[C@H]3c4ccccc4CCc4cccc(c43)[C@@H]2C1`, the outcome was inactive. Turning to `N#C/C(=C\c1ccc(O)c(O)c1)C(=O)Nc1ccccc1`, the “activation” value is 3.6%. Still for that read-out and setting: under `O=c1[nH]c2cc(C(F)(F)F)ccc2n1-c1cc(C(F)(F)F)ccc1O` stands 0.0129%; under `CCN1CCCC1CNC(=O)c1cc(S(N)(=O)=O)ccc1OC` (stereo not given), 1.06%; under `N[C@@H](Cc1ccc(F)cc1)C(=O)O`, -2.08%. On the same count and under the same terms, under `CC(C)NC[C@H](O)COc1cccc2ccccc12` stands -3.14%; under `CC(=O)O[C@H]1C[C@@H]2CC[C@@H]3[C@H](CC[C@@]4(C)[C@H]3C[C@H]([N+]3(C)CCCCC3)[C@@H]4OC(C)=O)[C@@]2(C)C[C@@H]1[N+]1(C)CCCCC1`, -0.0075%; under `CN1C2CC(OC(=O)[C@H](CO)c3ccccc3)CC1C1OC12` (stereo not given in full), -2.85%. Turning to `CC(=O)/C=C1\C(=O)N(C)c2ccccc21`, the “activation” value is -2.48%.

For `O=C(c1cc(O)c(O)c([N+](=O)[O-])c1)c1ccccc1F`, the “activation” value was -1.13%. For the compound `COc1cc2c(CCNC(C)=O)c[nH]c2cc1Cl`, the “activation” value is -2.15%. On the same count and under the same terms, under `CCCCCCCCCCCCCCCCCCNC(=O)OCC(COP(=O)([O-])OCC[n+]1ccsc1)OC` (stereo not given) stands 1.58%; under `c1ccc(C(NCc2cccnc2)(c2ccccc2)c2ccccc2)cc1`, 0.955%; under `Ic1ccc(N2CCN(Cc3c[nH]c4ncccc34)CC2)cc1`, -2.45%. On the same count and under the same terms, under `NC(=S)c1ccc[n+]([C@@H]2O[C@@H](COP(=O)([O-])OP(=O)(O)OC[C@H]3O[C@@H](n4cnc5c(N)ncnc54)[C@H](OP(=O)(O)O)[C@@H]3O)C(O)C2O)c1` (stereo not given in full) stands -4.46%; under `C1CCc2nnnn2CC1`, -3.67%. As to `Nc1ncnc2c1ncn2C1CCCC1`, the “activation” value is -3.35%.

The values are drawn from PubChem BioAssay (NCATS).
